{"source": "the antibiotic and cytotoxicity screens of Wong et al. (2023)", "note": "Screen size: about 39,000 compounds; about 1,500 (3.8%) were called active. This is one part of a sample in which actives are shown more often than they occur."}
{"system": "HSkMC (human skeletal muscle cells)", "assay": "cytotoxicity call (relative viability < 0.9)", "details": "10 µM"}
{"smiles": "CCNC(=O)C[C@@H]1C=C[C@H](NC(=O)C2CC2)[C@@H](CO)O1", "cytotoxicity call": "inactive"}
{"smiles": "Cc1ccccc1[C@@H](c1ncccc1C)N(C)C(=O)C1CCN(CCOc2ccc(Cl)cc2Cl)CC1", "cytotoxicity call": "active"}
{"smiles": "C[C@H](CO)N1C[C@H](C)[C@H](CN(C)C(=O)Nc2cccc3ccccc23)Oc2ccc(NC(=O)Nc3ccc(F)cc3)cc2C1=O", "cytotoxicity call": "inactive"}
{"smiles": "CCCCCS(=O)(=O)CCCCCCCCCCn1c(-c2ccc(O)cc2)c(C)c2cc(O)ccc21", "cytotoxicity call": "active"}
{"smiles": "CCCCc1c(C)nc2ccc(Br)cc2c1SC(N)N", "cytotoxicity call": "inactive"}
{"smiles": "COc1ccc(NC(=O)N(C)C[C@H]2OCCCC[C@H](C)Oc3ccc(NS(=O)(=O)c4ccc(C)cc4)cc3C(=O)N([C@@H](C)CO)C[C@H]2C)cc1", "cytotoxicity call": "inactive"}
{"smiles": "CC(C)CC#Cc1ccc2c(c1)O[C@@H](CN(C)C(=O)Cc1cccnc1)[C@H](C)CN([C@@H](C)CO)S2(=O)=O", "cytotoxicity call": "inactive"}
{"smiles": "C[C@@H]1CCCCO[C@H](CN(C)C(=O)Nc2ccc(F)cc2)[C@H](C)CN([C@@H](C)CO)C(=O)c2cc(NS(=O)(=O)c3ccccc3)ccc2O1", "cytotoxicity call": "inactive"}
{"smiles": "COc1cccc(NC(=O)N(C)C[C@H]2OCc3ccccc3-c3c(n(C)c4ccccc34)C(=O)N([C@@H](C)CO)C[C@H]2C)c1", "cytotoxicity call": "inactive"}
{"smiles": "C[C@@H]1CN([C@@H](C)CO)C(=O)c2cc(NS(=O)(=O)c3ccccc3)ccc2O[C@@H]1CN(C)Cc1ccc(Cl)c(Cl)c1", "cytotoxicity call": "active"}
{"smiles": "C[C@H]1CN([C@@H](C)CO)C(=O)c2cc(NS(=O)(=O)c3ccc(F)cc3)ccc2O[C@H]1CN(C)Cc1ccc(Oc2ccccc2)cc1", "cytotoxicity call": "inactive"}
{"smiles": "C[C@H]1CN([C@@H](C)CO)C(=O)c2cc(NC(=O)Nc3ccc(C(F)(F)F)cc3)ccc2O[C@H]1CN(C)C(=O)Nc1ccc2c(c1)OCO2", "cytotoxicity call": "inactive"}
{"smiles": "Nc1nnc(CC(=O)O)[nH]1", "cytotoxicity call": "inactive"}
{"smiles": "COc1ccc(S(=O)(=O)Nc2ccc3c(c2)C(=O)N([C@@H](C)CO)C[C@@H](C)[C@H](CN(C)Cc2ccc(C(F)(F)F)cc2)OCCCC[C@@H](C)O3)cc1", "cytotoxicity call": "active"}
{"smiles": "O=C(O)/C=C\\C(=O)Nc1cccc(C(=O)O)c1", "cytotoxicity call": "inactive"}
{"smiles": "C[C@@H]1CN([C@H](C)CO)C(=O)Cc2cc(NC(=O)Nc3ccc(F)cc3)ccc2O[C@H]1CN(C)C(=O)Nc1ccc(C(F)(F)F)cc1", "cytotoxicity call": "inactive"}
